Laboratory results published in publication PMC12136788.
Where a chain is given by its changes, count along the chain named. Whole data set: some 24,000 sequences, median “enrichment r” near 0.99, cut for the highest 2% near 3.7. The sample as a whole holds a higher share of the highest values than the screen did.

T1: UNK ZnF1-3 (human, UniProt Q9C0B0 31-174)
T1 sequence: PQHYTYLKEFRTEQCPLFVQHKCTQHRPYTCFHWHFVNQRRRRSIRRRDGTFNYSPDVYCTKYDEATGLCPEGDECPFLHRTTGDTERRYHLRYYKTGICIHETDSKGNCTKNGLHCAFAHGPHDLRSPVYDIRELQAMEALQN

B1: 23382874_23385586_565_CDS_ENSMUSG00000026158_ENSMUST00000027343|mouse|control|control (ssRNA)
RNA: GGGAGUUCUACAGUCCGACGAUCUUCUCUCAGGGGGAAAAGCCAUUGGAUGUACGUGUGGUUGUGCUCCAGCUUCUCGUAGUCCCCUUUCCACUUAUUUAGAACCUCUUCAAUGUAAACACCAUCCGGCUUAAAUGGAAUUUUCAACAGAGGAUUGAGCAUCA
B2: chr1:39494447:39494448:+_ENSG00000168653_ENST00000372967|hu_mus|hu_hu_hu_mus_False|58_68 (ssRNA)
RNA: GGGAGUUCUACAGUCCGACGAUCGCACCGAGCGGCGUUCUUAUAGGGCUGUUCUGCGCUUAGGAACGUCAACCAUCGAUCUAUGUUGAUGCCCAGCUUUUUCUGUAUGUCAAGGAAAGGCAUGGCUCUGCAGUGCCCUUGUCACAACAGAGGAUUGAGCAUCA
B3: chr3:179287964:179287965:+_ENSG00000136518_ENST00000429709|hu_hu|hu_hu_hu_mus_True|38_38 (ssRNA)
RNA: GGGAGUUCUACAGUCCGACGAUCCUUGAGUGGUGAGAUGGCCUCCAUGUUCUCCCUGGGCACGCGGAGGGCAUUGGUGUCUAUGUAGUAGGUGGGCCCGCCUUGUUUGCCUUUGUCACCAUCAAUCUCCAUCAUUGUACUUCCCAACAGAGGAUUGAGCAUCA
B4: chr1:58468927:58468928:-_ENSMUSG00000026034_ENSMUST00000148330|mus_hu|FALSE|FALSE (ssRNA)
RNA: GGGAGUUCUACAGUCCGACGAUCAAUUACUGAAAAAGAUGUUCAUUACCUUAGCUAUGUACUUAAUGAACCAAAUUACCCAAACAAAAUAAACAUGGCAAUAUAAAAAUGUUAAGAAUUUACAAAGCUGUACAAAAUAACUUACAACAGAGGAUUGAGCAUCA
B5: chr1:58468927:58468928:-_ENSMUSG00000026034_ENSMUST00000148330|mus_mus|mus_mus_mus_hu_False|18_88 (ssRNA)
RNA: GGGAGUUCUACAGUCCGACGAUCAAUUACUGAAAAAGAUGUUCAUUUAUUUGGUUUUGUACUUAAUGAACCAAAUUACCCAAACAAAAUAAACAUGGCAAUAUAAAAAUGUUAAGAAAAUAACUUACUGUACAAAAUAACUUACAACAGAGGAUUGAGCAUCA
B6: chr1:185277986:185277987:-_ENSG00000116679_ENST00000392007|hu_mus|FALSE|FALSE (ssRNA)
RNA: GGGAGUUCUACAGUCCGACGAUCCUGCUUGACUCGGUCCAUCUUCAGCUUCUUGGCUGCAGAAUAAACAUCUUUUACUAAUUCCUUAUCAGCUUUCAACUGAGCCGUGUAUGCAUAAUUCAGCAAGACUUCAACAGCUUCUGGCAACAGAGGAUUGAGCAUCA
B7: chr11:57926588:57926589:+_ENSMUSG00000020515_ENSMUST00000020822|mus_hu|FALSE|FALSE (ssRNA)
RNA: GGGAGUUCUACAGUCCGACGAUCGUCAAUCCCUUCCUCUUCAUGCUUCUGAAACUGUAGUCCUGAGUUAGCAAGGAGAUCUAUGGAAUCCUGGGAGUACAUGUCCUCUGUAAGGUUAAAUUUGAAAUUGAACUGCCAAGUAUUCAACAGAGGAUUGAGCAUCA
B8: chr4:54876292:54876293:-_ENSG00000109220_ENST00000263921|perfect_dup|motif|central (ssRNA)
RNA: GGGAGUUCUACAGUCCGACGAUCCUAUAAAUAAAGUAAAUGCUAAUCUGGUCGAAAAAUCGGUGUCUUUGGUAAAAAUUCGGUGAGGAUGACAUAUUCCAUCAUGUUAUUCGUUUCACAUUUCCUUUUGCUCAGUCUCCAAUGCAACAGAGGAUUGAGCAUCA
B9: chr15:80390846:80390847:+_ENSG00000086666_ENST00000559775|hu_hu|FALSE|FALSE (ssRNA)
RNA: GGGAGUUCUACAGUCCGACGAUCCUGUCCUGUAUCUUGAGACAGACAUUAGCUUUCUGCCUUCCCUAUUCUCAUAAGCAGCUACUUAAAAGUUUUGAAUUUUAUGCAAGAAAACAUUUUAAAGCCUUCUGUGUUUUACUGCAGCAACAGAGGAUUGAGCAUCA
B10: chr13:100194382:100194383:-_ENSMUSG00000052727_ENSMUST00000064762|mus_hu|FALSE|FALSE (ssRNA)
RNA: GGGAGUUCUACAGUCCGACGAUCUCCUGUAAAUGAAAACAUUUGUUAAAAAGUUCAUCUAUGAAAAGUUCUCACAUAUCUUAAAAAAAAAAUUCUUCUGUACACUUGUUCCCAUAAUUAUGUUGAAAUUAAUGGAAAAUUUAACAACAGAGGAUUGAGCAUCA
B11: chr13:100194382:100194383:-_ENSMUSG00000052727_ENSMUST00000064762|mus_mus|motif|central (ssRNA)
RNA: GGGAGUUCUACAGUCCGACGAUCUCCUGUAAAUGAAAACAUUUGUUAAAAAGUUCAUCUAUGAAAAGUUCUCGAGUAGCGGAAAAAAAAAAAAAAAAAAAAAAAAAUCUUCUGUACAUGUGUUCCCAUGUGUUGAAAUUAAUGCAACAGAGGAUUGAGCAUCA
B12: chr13:100194382:100194383:-_ENSMUSG00000052727_ENSMUST00000064762|mus_mus|FALSE|FALSE (ssRNA)
RNA: B11 RNA with G80U, G81A
B13: 53612100_53613521_5214_CDS_ENSG00000086758_ENST00000262854|human|control|control (ssRNA)
RNA: GGGAGUUCUACAGUCCGACGAUCAGAGCGAUCAUCAAACCAGCGCCAGUUGUUGCUGUUGGAUUGCAGGUACUUAGUCAUCUGGGCUCUCCUUUUUGAGGAGAUGGCUGUCUUUUCAUAGAAAUCAAUCAGGAGCAACACUGGCAACAGAGGAUUGAGCAUCA
B14: chr1:163117127:163117128:-_ENSG00000143248_ENST00000313961|hu_hu|motif|central (ssRNA)
RNA: GGGAGUUCUACAGUCCGACGAUCGCAGGGUUAUUAUGGAGGAAAUAACUCACAGGAUGAUUUCAUAGCCUGGCUAAAUUACGGCUUGAUUAACUCCUGAUAAAACUCAGAGCGCACAAAGCGAGGCAGAGAAUCCUUUUCCAUCAACAGAGGAUUGAGCAUCA

Target: T1, UNK ZnF1-3
Assay: nsRBNS (natural sequence RNA bind-n-seq); RBNS binding buffer (assumed for nsRBNS): 25 mM Tris pH 7.5, 150 mM KCl, 3 mM MgCl2, 0.01% Triton X-100, 500 ug/ml BSA, 20 U/ml SUPERase-In, 4 C; UNK is unkempt and MSI1 is Musashi-1; names of the RNAs are library labels; protein concentration not given here; high values mean tight binding

| Binder | binding signal [enrichment R] |
| --- | --- |
| B1 | 0.65 |
| B2 | 0.515 |
| B3 | 0.571 |
| B4 | 1.24 |
| B5 | 6.29 |
| B6 | 0.806 |
| B7 | 1.01 |
| B8 | 1.46 |
| B9 | 0.755 |
| B10 | 1.06 |
| B11 | 5.84 |
| B12 | 5.73 |
| B13 | 1.05 |
| B14 | 1.52 |
